Drawing on PubChem BioAssay (NCI), this text covers growth for nine compounds.

Compounds without any hit were thinned out: in the full panel of roughly 83,000, 20% have a hit.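 Plates (96-well) were seeded with cells, treated with compound at one concentration, and incubated for 48 hours before percent growth was determined.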 Values without a mark were called inactive. Active and inactive are the calls of the source. How the source made its calls: active means growth percent below 10; inactive means the rest.

Common to all, as to experiment: NCI-60 one-dose screen, 48 h (100 = growth as untreated, 0 = no growth, -100 = all killed)
What all share (conditions): 10 µM unless noted

Assay [1] concerns HCT-15 colon.
For assay [2], the system named is HT29 colon.
Assay [3] has as its system SNB-19 CNS.
The subject of assay [4] is U251 CNS.
Assay [5] concerns PC-3 prostate.
Assay [6] deals with SK-MEL-5 melanoma.
Assay [7] concerns UACC-62 melanoma.
Assay [8] has as its system LOX IMVI melanoma.
Assay [9] concerns SK-MEL-28 melanoma.
For assay [10], the system named is EKVX NSCLC.
Assay [11] concerns SN12C renal.
Assay [12] deals with UO-31 renal.
Assay [13] has as its system TK-10 renal.
For assay [14], the system named is ACHN renal.
In assay [15] the test system is CAKI-1 renal.
Assay [16] concerns CCRF-CEM leukemia.
The subject of assay [17] is MOLT-4 leukemia.
The subject of assay [18] is SK-MEL-2 melanoma.
Assay [19] relates to SNB-75 CNS.
Assay [20] relates to A498 renal.

Consider `Cc1cccc(-c2cn3ccnc3c(-c3ccc4ncn(Cc5ccccc5)c4c3)n2)c1`, for which the growth was 64.8% in assay [1]; 58% in assay [2]; 97.4% in assay [3]; 80.6% in assay [4]; 75.2% in [5]; 89.9% in assay [6]. Also, the growth in assay [7] is 97.5%; in assay [8], 85.2%; in assay [9] it was 101%; in [10], 77.7%; in assay [11] it was 95.3%; in [12], 58.3%. In addition, the growth in [13] was 110%; in [14], 87.6%; in assay [15] it was 75.2%; in [16], 78.9%; in [17] it was 63.1%.
In the case of `COc1cc(/C=C/c2cc(O)c(C(C)=O)c(O)c2)cc2c1O[C@]1(C)CC[C@@H](O)C(C)(C)[C@H]1C2`, the growth in assay [1] is 42.8%; in assay [2] it was 34.9%; in [3] it was 56.4%; in assay [4] it was 36.1%; in assay [5], 45.2%; in assay [6] it was 65.2%. The growth in assay [7] was 38.7%; in [8], 35.1%; in assay [9], 51.4%; in assay [18] it was 31.4%; in assay [10] it was 90.7%; in [11] it was 82.5%. The growth in assay [12] was 29.7%; in [13] it was 94.7%; in assay [14] it was 65%; in [15], 45%; in assay [16], 37.6%; in assay [17], 20.2%.
`CC(=O)c1ccc(NS(=O)(=O)c2cccc(C(=O)Nc3ccc(Br)cc3)c2)cc1`: the growth is 68.2% [25 µM] in [1]; 87.4% [25 µM] in [2]; 60.4% [25 µM] in assay [3]; 70.8% [25 µM] in assay [4]; 60.4% [25 µM] in assay [5]; -19.8% [25 µM] (active) in assay [6]. The growth in assay [7] is 26.5% [25 µM]; in assay [8], 62.7% [25 µM]; in assay [9], 77.9% [25 µM]; in assay [10], 34.2% [25 µM]; in assay [11] it was 64.7% [25 µM]; in assay [12], 53.8% [25 µM]. Also, the growth in assay [13] is 91.3% [25 µM]; in assay [14], 73.3% [25 µM]; in assay [15], 52.8% [25 µM]; in assay [16] it was 61.6% [25 µM]; in assay [17], 53.7% [25 µM].
Turning to `O=C1c2ccccc2CCC12OC2c1cn(-c2ccccc2)nc1-c1ccc(Cl)cc1` (centres undefined), the growth in assay [1] is 41.4%; in assay [2], 102%; in assay [4], 64.8%; in assay [5] it was 83.6%; in assay [6], 83.1%; in assay [7], 63.8%. The growth in assay [8] was 81.6%; in [9], 100%; in assay [18], 112%; in assay [10], 96.7%; in assay [11], 101%; in assay [12], 88.6%. For the same compound, the growth was 113% in assay [13], 98.8% in assay [14], 74.3% in [15] and 86.3% in assay [16].
With `N#Cc1cccc(-c2ccc3c(c2)NC(=O)/C3=C\c2ccc[nH]2)c1`, the growth was 14.3% in [1]; 53.7% in assay [2]; 92.8% in [4]; 70.2% in assay [5]; 36.6% in assay [6]; 42.7% in [7]. For the same compound, the growth is 66.1% in assay [8]; 83.5% in assay [9]; 81.2% in assay [18]; 25.2% in assay [10]; 87.6% in assay [11]; 65.6% in assay [12]. For the same compound, the growth is 32.3% in assay [13]; 57.8% in [14]; 51.8% in [15]; 69.7% in [16]; 68.2% in assay [17].
Turning to `CCOC(=O)Nc1ccc(-c2ccc3c(c2)NC(=O)/C3=C\c2ccc[nH]2)cc1`, the growth in [1] is 84.6%; in [2] it was 105%; in assay [4], 87.9%; in assay [5], 101%; in assay [6], 99.2%; in [7], 101%. Besides, the growth is 97.2% in assay [8]; 111% in assay [9]; 114% in assay [18]; 30.8% in [10]; 102% in [11]; 72.6% in assay [12]. Besides, the growth in [13] was 77%; in [14], 100%; in assay [15], 93.7%; in assay [16] it was 98.3%; in assay [17] it was 98.8%.
As to `COc1cccc(/C=N/NC(=O)c2cnn3c2NC(c2ccccc2)C3)c1Oc1ccccc1` (centres undefined), the growth was 49.8% in assay [1]; 41.5% in [2]; 75.4% in assay [3]; 83.9% in assay [4]; 72.3% in assay [5]; 73% in assay [6]. Further, the growth in assay [7] is 62.3%; in assay [8], 84.5%; in assay [9] it was 79.1%; in assay [18], 66.2%; in assay [10] it was 93.7%; in assay [11], 104%. Moreover, the growth was 77.4% in [12]; 94.3% in assay [13]; 87% in [14]; 78.2% in assay [15]; 79.4% in [16]; 75.2% in assay [17].
For the compound `COc1cc2nc(-c3ccc(Cl)cc3)cc(OCCCN3CCCCC3)c2cc1OC`, the growth is 17.4% in assay [1]; 18.1% in [2]; 70.5% in [3]; 48.7% in assay [4]; 42.9% in assay [5]; -18.5% (active) in assay [6]. In addition, the growth is -32.6% (active) in assay [7]; -45.2% (active) in [8]; 60% in assay [9]; 65.7% in assay [18]; 66.2% in [10]; 41.8% in assay [11]. The growth was 41.8% in [12], 89.9% in assay [13], 49% in [16] and 37.1% in [17].
Regarding `COc1ccc(-c2cnc3c(-c4cccc5cnccc45)cnn3c2)cc1`, the growth in assay [1] is 64.5%; in [19] it was 42%; in [3], 47.2%; in assay [4], 56.3%; in assay [5] it was 50.6%; in assay [6], 56.5%. Moreover, the growth in assay [7] is 59.3%; in assay [8], 80%; in assay [9] it was 60.5%; in [18], 75.5%; in [10] it was 96.1%; in assay [11], 58.8%. The growth in [12] is 52.1%; in assay [13], 65.8%; in assay [14] it was -1.14% (active); in assay [15], 61.4%; in assay [20] it was 44.6%; in assay [16], 59.2%.
